From PubChem BioAssay
This is a sample that favours compounds with a hit; in the whole collection about 7.9% have one here.
LASV entry inh: blocks Lassa virus binding to or entry into cells; AID 540256; 1.2% of 300,000 active; Lassa virus pseudotype entry inhibition, cell reporter; Potency, µM (titrated, usually from 37.9 µM), for inactives: at the highest dose activity change, negative = inhibition, hits mostly inhibitors; calls by dose curve; tested in HEK293 cells; further: potency means the concentration at half of the fitted maximal effect; nearly all actives have a fitted effect of over 50% in size
FMDV inh: antivirals against foot and mouth disease virus | Potency, µM (series often up to 57.9 µM), for inactives: top-dose activity change, negative = inhibition, hits mostly inhibitors | 1.2% of 410,000 active | FMDV antiviral cell-based qHTS; calls by dose curve; tested in HEK293T cells; further: read-out not given here; potency means the concentration at half of the fitted maximal effect; nearly all actives have a fitted effect of over 45% in size
MARV entry inh: Marburg virus entry inhibition; Marburg virus pseudotyped entry inhibition, cell reporter; Potency, µM (series often up to 37.8 µM), for inactives: at the top dose activity change, negative = inhibition, usual class: inhibitors; 1.8% of 300,000 active; calls by dose curve; tested in HEK293 cells; further: potency means the concentration at half of the fitted maximal effect
HCMV antiviral: blocks human cytomegalovirus replication | 4.5% of 410,000 active | AID 1259415 | HFF cells, HCMV-luciferase reporter, 72 h; hits give low values | activity change, negative = inhibition, % at 57.5 µM; in the data active means activity change below about -60%; inconclusive means no clear call, values can overlap the other calls; inactive means above about -39%
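HFF cells seeded 16 h at 37C, treated with compounds, infected with luciferase-reporter HCMV at MOI 1 PFU/cell; luciferase read at 72 h post infection, normalized to buffer-only and Salinomycin controls.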
HCV inhibitor: HCV inhibition; Huh7.5.1 HCVcc-Cre infection, luciferase reporter, 44 h; AID 651820; Potency, µM (top dose mostly 41.8 µM), without a hit: top-dose activity change, negative = inhibition, hits mostly inhibitors; 3.4% of 340,000 active; active means well fitted inhibition curve with a large enough effect; inconclusive means small, poorly fitted or top-dose-only effect, or another doubt; inactive means no such curve, though single readings can be large or run the other way; further: potency means the concentration at half of the fitted maximal effect
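Compounds are dispensed onto cells plated 4 h earlier at 1,000 per well, with HCVcc-Cre virus (about 0.5 moi) added next. Following 44 h of culture, luminescent signal is measured for 15 sec after 15 min with substrate at room temperature.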
Starred values were filed as active, the others as inactive; [ ] = dose if it differs, or a comment. On the % scale 0 is the no-effect control and ±100 the full control effect.

For CC(=NNC(=O)c1ccncc1)c1ccc(O)cc1O the results were LASV entry inh inconclusive, FMDV inh 10.1%, MARV entry inh inconclusive, HCMV antiviral -36.7 and HCV inhibitor 11.2µM*.
For COc1cccc(-c2ccnc(-n3ncc(C(=O)NCc4cccnc4)c3C3CC3)n2)c1 the results were FMDV inh -24.4%.
`COc1ccc(C(=O)N/N=C/C23CC[C@@H](O)CC2(O)CC[C@@H]2[C@@H]3CCC3(C)C(C4=CC(=O)OC4)CCC23O)cc1` (stereo partly specified) gave FMDV inh inconclusive, HCMV antiviral -81.7* and HCV inhibitor 3.0%.
`Cc1ccc(-c2cc(C(=O)Nc3nccs3)c3ccccc3n2)c(C)c1` gave LASV entry inh inconclusive, FMDV inh inconclusive, MARV entry inh inconclusive, HCMV antiviral -87.1* and HCV inhibitor 10µM*.
COC(=O)c1c(OCc2ccccc2)cc(=O)n2c1CCN(Cc1cccc(C)n1)CC2 was read as FMDV inh -3.0%.
`Cc1c(C(=O)NN)[nH]c2ccc([N+](=O)[O-])cc12` gave LASV entry inh -17.9%, FMDV inh -1.0%, MARV entry inh inconclusive, HCMV antiviral -27.1 and HCV inhibitor -10.0%.
For O=C(/C=C/c1cccnc1)c1ccc(F)c(F)c1 the results were LASV entry inh 12.4%[46.1 µM], FMDV inh 0.3%, MARV entry inh 7.08µM*, HCMV antiviral 67.3 and HCV inhibitor 1.4%.
O=C(O)[C@H](Cc1ccccc1)N1C(=O)c2c(Cl)c(Cl)c(Cl)c(Cl)c2C1=O was read as FMDV inh -28.2%, HCMV antiviral inconclusive and HCV inhibitor 24.5%.
`CCN(CC)CCNC(=O)c1ccc2c(=O)n3nc(Nc4cccc(Cl)c4C)sc3nc2c1` gave LASV entry inh inconclusive, FMDV inh -0.9% and HCMV antiviral -32.3.
For COc1ccc(C(=O)N2CCn3c(nnc3C(=O)N3CCCCC3)C2)cc1 the results were HCMV antiviral 7.8.
`CC(C)(C)OC(=O)N1CCC[C@H]1c1nnc(SCc2ccc(Cl)cc2Cl)o1` gave LASV entry inh inconclusive, FMDV inh 39.8µM*, MARV entry inh 8.91µM*, HCMV antiviral 9.3 and HCV inhibitor inconclusive.
`CCN(CC)C(=O)C1=C(C)N(Cc2ccc(C(C)(C)C)cc2)C(=O)C(CC(=O)NCCN2CCOCC2)C1` (stereo unspecified) gave FMDV inh -8.3% and HCMV antiviral -2.6.
For COc1cccc(/C=C/c2ccc3cccc(O)c3n2)c1OC the results were FMDV inh 2.4%, HCMV antiviral 2.3 and HCV inhibitor 10µM*.
Cc1cc(NC(=O)CCl)on1 was read as LASV entry inh -19.0%, FMDV inh inconclusive, MARV entry inh -16.9%[46.1 µM], HCMV antiviral -68.0* and HCV inhibitor inconclusive.
`O=C(Cn1cnc2c(OCc3ccccc3)ncnc21)NCCCc1ccccc1` gave FMDV inh -9.7%, HCMV antiviral 9.0 and HCV inhibitor 6.6%.
Screening Nc1ccc(N2CCCCCC2)cc1 returned MARV entry inh 3.3%.
CCC1Oc2ccc(C)cc2N(CC(=O)NCc2ccc(OC)cc2)C1=O (stereo unspecified) was read as LASV entry inh -5.4%[46.1 µM], FMDV inh -6.3%, MARV entry inh 9.0%[46.1 µM] and HCMV antiviral 15.8.
For Cc1ccc(-c2nnc(SCC(=O)Nc3ccc4c(c3)oc3ccccc34)n2C)c(Cl)c1 the results were LASV entry inh -20.0%, FMDV inh -22.2%, MARV entry inh -24.9%, HCMV antiviral -86.0* and HCV inhibitor inconclusive.
Screening CCN1C(=NCCc2cccnc2)N[C@H](CCc2ccccc2)[C@H](C(=O)OC)[C@H]1C returned MARV entry inh -16.2%[14.2 µM].
`O=C1C(Cl)=C(NCCN2CCCCC2)C(=O)c2ccccc21` gave FMDV inh 39.8µM* and HCV inhibitor 7.94µM*.
For Cc1ccc(N/C=C(\C#N)c2ccc(OCCCF)cc2)cc1 the results were LASV entry inh 3.3%, FMDV inh 17.5%, MARV entry inh 17.7%, HCMV antiviral 29.9 and HCV inhibitor inconclusive.
For CC1CC(C)CN(S(=O)(=O)c2ccc(Oc3ccc([N+](=O)[O-])cc3)cc2)C1 (stereo unspecified) the results were LASV entry inh 4.1%, FMDV inh inconclusive, MARV entry inh inconclusive, HCMV antiviral -72.0* and HCV inhibitor inconclusive.
For NC1=C(Br)C(=O)c2ncccc2C1=O the results were LASV entry inh inconclusive, FMDV inh 3.98µM*, MARV entry inh 2.51µM*, HCMV antiviral -101.5* and HCV inhibitor inconclusive.
For CC=CCCN1C=C(C(=O)OCC)C(c2ccccc2)NC1=O (stereo unspecified) the results were MARV entry inh 41.2%[14.2 µM].
For COc1ccc2c(c1)C(n1ccc3ccccc31)C(=O)N2Cc1ccc(C(C)C)cc1 (stereo unspecified) the results were HCMV antiviral 18.0.
For Cn1cnc2cnc(Nc3ccc(F)c(Cl)c3)cc21 the results were HCMV antiviral 69.4.
CC(C)NC(=O)NC(=O)CSc1nnc(COc2ccccc2F)n1C(C)C1CC2CCC1C2 (stereo unspecified) was read as LASV entry inh 18.3µM*, FMDV inh 28.2µM*, MARV entry inh inconclusive, HCMV antiviral 19.6 and HCV inhibitor inconclusive.
For CC1CN(CC(=O)NCCc2ccncc2)Cc2ccccc2O1 (stereo unspecified) the results were FMDV inh -2.7%.
For CCCCNc1c(-c2ccc(SC(C)CC)c(OC)c2)nc2ccc(C)cn12 (stereo unspecified) the results were FMDV inh 22.4µM*, HCMV antiviral -94.3* and HCV inhibitor 10µM*.
Screening Cc1nc(CSc2ccccc2)cc(=O)[nH]1 returned LASV entry inh -0.2%, FMDV inh -0.8%, MARV entry inh inconclusive, HCMV antiviral -25.3 and HCV inhibitor -8.3%.
For CCSc1ncc(Cl)c(C(=O)Nc2c(C(=O)Nc3ccccc3)oc3ccccc23)n1 the results were LASV entry inh inconclusive, FMDV inh -8.4%, MARV entry inh -2.9%[46.1 µM] and HCMV antiviral 30.7.
For CN(C)S(=O)(=O)N1CCc2ccc(NC(=O)c3ccc(C(F)(F)F)cc3)cc2C1 the results were FMDV inh inconclusive, HCMV antiviral inconclusive and HCV inhibitor 7.94µM*.
For CCOC(=O)c1nn(-c2ccc(F)cc2)c(C)c1C(C)=O the results were LASV entry inh -4.9%, FMDV inh -5.1%, MARV entry inh -13.3%, HCMV antiviral -79.5* and HCV inhibitor 8.0%.
Screening COc1ccc(C)cc1NC(=O)c1cc(S(=O)(=O)N2CCC(C)CC2)cn1C returned LASV entry inh 26.3%[46.1 µM], FMDV inh -17.3% and HCMV antiviral inconclusive.
